Screening data deposited in PubChem BioAssay by several laboratories.
PLCg1 inh: PLC-gamma1 (human) inhibition, primary screen | P19174 | purified PLC-gamma1, fluorogenic substrate, fluorescence | inhibition, % at 12.2 µM | hit rate 0.84% among 370,000
sPLA2-III inh: Blocks human group III sPLA2 activity; QFRET BODIPY PC-A2 liposome hydrolysis, fluorescence; inhibition, % at 12.2 µM; hit rate 0.56% among 370,000; AID 743126;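 active = inhibition above mean plus 3 SD of compounds lying within the high and low control bounds, cut at about 19% in these data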;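 also: 0% = median of test compound wells and 100% = no enzyme DMSO wells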
Target sequence (Q9NZ20 whole entry, looked up): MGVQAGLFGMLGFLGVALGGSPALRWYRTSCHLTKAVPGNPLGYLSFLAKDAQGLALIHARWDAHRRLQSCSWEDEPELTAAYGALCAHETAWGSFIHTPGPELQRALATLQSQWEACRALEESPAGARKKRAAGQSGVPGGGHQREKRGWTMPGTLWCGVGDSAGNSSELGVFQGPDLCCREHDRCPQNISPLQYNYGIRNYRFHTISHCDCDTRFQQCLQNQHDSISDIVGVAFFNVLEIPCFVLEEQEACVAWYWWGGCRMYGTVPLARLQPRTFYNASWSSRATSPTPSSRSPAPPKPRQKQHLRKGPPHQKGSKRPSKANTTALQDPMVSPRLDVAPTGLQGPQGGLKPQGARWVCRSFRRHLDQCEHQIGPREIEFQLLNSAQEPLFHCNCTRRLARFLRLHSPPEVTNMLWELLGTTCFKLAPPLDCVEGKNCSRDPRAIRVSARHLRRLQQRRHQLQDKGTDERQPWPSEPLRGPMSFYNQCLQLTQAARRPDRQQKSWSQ
AHR act: activators of human aryl hydrocarbon receptor | P35869 | AHR-responsive luciferase reporter cells, luminescence | activation, % at 5 µM | hit rate 2.5% among 320,000; in the data active = activation above about 47%;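 also: 0% = vehicle wells and 100% = reference agonist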
Yeast superoxide: lowers age-related superoxide in aged yeast cells; S. cerevisiae aged cells, superoxide DHE fluorescence; active compounds read low; superoxide response (% of plate mean), % at 10 µM; hit rate 0.18% among 330,000; AID 2690;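 active = superoxide response under a set limit, about three screen SD below normal, cut at about 65% in these data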;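 also: yeast aged for seven days with compound at 30 °C before DHE staining; 100% = average MFI of all compound-treated wells on the plate with controls excluded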
PLC-beta3 inh: inhibitors of human phospholipase C beta3; Q01970; Purified PLC-beta3, fluorogenic substrate, fluorescence; inhibition, % at 12.2 µM; hit rate 0.18% among 370,000; AID 720704; in the data active = inhibition above about 11%;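 also: 0% = median of compound wells on plate and 100% = full blocker control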
HIF activator: HIF pathway transcriptional activation; AID 1910; hit rate 0.32% among 300,000; U2OS HRE-luciferase reporter, luminescence; normalized: DMSO 0%, desferrioxamine 100%; activation, % at 7.5 µM (by protocol);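 active = mean activation of at least 10% of the iron chelator positive control signal, with at least half of replicates also reaching 10%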
PLCgamma1 ctr: counter-screen for PLC-beta3 inhibitors: inhibitors of human PLC-gamma1; hit rate 3.1% among 3,300; AID 743258; shares compounds with PLCg1 inh; inhibition, % at 12.3 µM; purified PLC-gamma1, fluorogenic substrate, fluorescence
PLCbeta3 conf: human PLC-beta3 inhibition, confirmation; shares compounds with PLCg1 inh; purified PLC-beta3, fluorogenic substrate fluorescence; inhibition, % at 12.3 µM; hit rate 1% among 3,300; AID 743261; in the data active = inhibition above about 11%
An asterisk follows results filed as active; x = no result given. Hits are enriched below; roughly 3.9% of the tested compounds scored in any of these assays. Rule as the data show it, unless noted: active = inhibition above about 9.5%; inactive = the rest.

SMILES | PLCg1 inh | sPLA2-III inh | AHR act | Yeast superoxide | PLC-beta3 inh | HIF activator | PLCgamma1 ctr | PLCbeta3 conf
CCc1ccc(OCC(=O)NC(C)(C)C)cc1 | 10.4* | -9.4 | 0.8 | 95.4 | 3.6 | 0.0 | -5.5 | -0.2
O=C(O)c1cccc(S(=O)(=O)NCC2COc3ccccc3O2)c1 (stereo not given) | 9.8* | 5.5 | 5.8 | 100.3 | 1.2 | x | -8.2 | -2.3
Cn1c(N)c(C(=O)COC(=O)c2ccccc2C(=O)c2ccc(Cl)c([N+](=O)[O-])c2)c(=O)n(C)c1=O | x | x | -1.9 | 83.6 | x | x | x | x
CCN(CC)C(=O)C1CCCN(c2ccccc2[N+](=O)[O-])C1 (stereo not given) | 2.7 | 3.4 | 0.4 | 101.0 | 2.6 | 0.3 | x | x
Nc1[nH]c(C(=O)c2ccccc2)c(-c2ccncc2)c1C(=O)NC1CC1 | 10.3* | 4.7 | x | x | 2.1 | x | -5.6 | -2.7
CCC(C)N(C(=O)CNc1nnnn1-c1ccccc1)C(C)CC (stereo not given) | 2.7 | 11.8 | x | x | -2.4 | x | x | x
O=C(O)C(C(=O)O)=C1C2CC3CC(C2)CC1C3 | 10.6* | 0.1 | -0.3 | 101.9 | 1.0 | 0.1 | -1.6 | -5.5
COc1cccc(SCc2noc(C(=O)NCCN(C)C)c2C(=O)NCCN(C)C)c1 | 9.7* | 16.5 | -0.9 | 106.5 | 7.5 | 0.1 | -4.3 | -1.6
O=C(CCC1CCCC1)Nc1ccon1 | 12.0* | 3.8 | -0.8 | 105.6 | 4.3 | 0.0 | -3.0 | 2.5
O=C(CCS(=O)(=O)c1cccs1)Nc1ccc(C(=O)NCc2ccc(F)cc2)cc1 | 9.6* | -19.3 | -3.5 | 100.2 | 9.9 | -0.8 | -9.0 | -1.7
Cc1cc(N2CCC(C)CC2)nc2ccccc12 | -11.6 | 1.1 | x | x | -18.9 | x | x | x
O=P(Cc1cc[n+]([O-])cc1)(c1ccccc1)c1ccccc1 | 6.5 | 0.2 | 3.7 | 94.7 | 11.3* | 0.0 | -2.7 | 0.8
COc1ccc(S(=O)(=O)N(C)C)cc1NC(=O)CCCSc1ccccc1 | 0.3 | -6.1 | -1.0 | 83.9 | -2.5 | 0.1 | x | x
O=C1C(=C(I)I)c2ccccc2-c2ccccc21 | 33.7* | -21.5 | x | x | -12.0 | x | 39.1* | -1.6
COc1ccc(CCNc2nc(-c3cccnc3)cs2)cc1OC | -2.6 | -1.2 | 2.2 | 109.5 | 0.7 | 0.4 | x | x
COCCCNc1nc(N)c([N+](=O)[O-])c(NCc2ccccc2)n1 | 10.2* | 11.6 | 1.8 | 100.5 | 1.2 | -0.8 | 5.4 | -0.7
COc1ccc(N=C2SC(CC(=O)Nc3ccccc3F)C(=O)N2Cc2ccco2)cc1 (stereo not given) | 0.5 | -21.8 | -2.8 | 100.7 | 2.3 | -0.2 | x | x
CSc1ccccc1C(=O)OCC(=O)Nc1cccnc1Cl | 1.1 | -7.1 | 0.8 | 110.6 | 2.1 | x | x | x
O=C(NC1C2CC3CC(C2)CC1C3)C1CCCCC1 (stereo not given) | 15.8* | 10.2 | -1.3 | 103.4 | 0.9 | -0.9 | -6.6 | -3.0
CCOC(=O)[C@]12CCCC=C1N(CCc1ccc(OC)c(OC)c1)C(=O)[C@H](CC(=O)N1CCCC1)C2 | 11.7* | 2.8 | x | x | 5.4 | x | -0.2 | -6.2
CC(=O)Nc1ccc(SC[C@H](Cc2ccccc2)N2CC[C@@H](C(C)(C)C)CCC2=O)cc1 | 11.2* | -7.6 | 7.5 | 88.4 | 3.2 | x | 3.1 | 3.5
CCOc1ccc(CCNC(=O)C2CCCN(S(C)(=O)=O)C2)cc1OCC (stereo not given) | 3.0 | 8.5 | 0.5 | 101.6 | 13.2* | 1.8 | -0.6 | -2.1
Nc1cc(Nc2ccccc2)c2nonc2c1[N+](=O)[O-] | 10.7* | 0.0 | -1.0 | 86.1 | 2.2 | -39.2 | 1.7 | 1.4
O=C(CSc1nc2ccccc2n1CC(=O)N1CCCC1)Nc1ccc2c(c1)OCO2 | 4.0 | 6.5 | 7.4 | 93.9 | 5.7 | 0.0 | x | x
Cc1ccc2nc(NC(=O)C3CCN(S(=O)(=O)c4cnc[nH]4)CC3)sc2c1 | 9.6* | -49.9 | -0.5 | 100.0 | 5.7 | 0.7 | -8.8 | 0.1
SMILES | PLCg1 inh | sPLA2-III inh | AHR act | Yeast superoxide | PLC-beta3 inh | HIF activator | PLCgamma1 ctr | PLCbeta3 conf
CN(Cc1nc(-c2ccncc2)no1)S(=O)(=O)c1ccccc1 | -1.4 | 0.6 | 10.2 | 103.7 | 0.9 | -0.3 | x | x
CCOc1ccc(S(=O)(=O)NC2CC2)cc1 | 4.8 | 3.2 | 0.4 | 99.9 | -0.8 | 0.6 | x | x
Nc1nccc(-c2cccs2)n1 | 1.4 | -2.0 | 0.8 | 99.8 | -4.5 | 0.3 | x | x
O=C(O)c1ccccc1NS(=O)(=O)c1ccc(N/N=C/c2cccc(O)c2O)c([N+](=O)[O-])c1 | 9.6* | -49.4 | x | x | 1.4 | x | 3.9 | 0.6
CCCCC1CCC(c2nc(-c3ccccn3)no2)CC1 (stereo not given) | 9.8* | 6.6 | 1.0 | 100.1 | 3.4 | -2.0 | -3.8 | -3.8
CCOc1cc(CNC(C)C)c(Cl)cc1OCC(=O)NCCc1ccccc1 | 1.1 | -2.2 | 16.6 | 108.0 | 2.4 | -0.2 | x | x
CC(C)N(Cc1nc(-c2ccccc2)no1)C(=O)CN(C)S(=O)(=O)c1ccccc1 | 9.6* | 12.8 | 1.9 | 97.7 | 5.7 | -0.2 | 8.1 | 0.5
CC(=O)Oc1ccc(-c2csc(Nc3cccc(C)n3)n2)cc1 | -0.6 | -4.8 | 14.2 | 104.0 | -4.2 | 3.1 | x | x
S=c1[nH]nc(C2CCCCC2)n1/N=C/c1ccccc1Br | 1.5 | 10.9 | 0.5 | 98.3 | -2.7 | 0.0 | x | x
NC1=NC2(CCC(c3ccccc3)CC2)n2c(nc3ccccc32)N1 (stereo not given) | 17.8* | 10.8 | 1.1 | 94.3 | 14.5* | 0.3 | 3.1 | 2.5
O=C(Nc1cccc(S(=O)(=O)C(F)F)c1)c1ccc(S(=O)(=O)N2CCCC2)cc1 | 0.4 | -13.1 | 3.6 | 104.7 | 0.6 | -1.1 | x | x
CCOC(=O)C(CCCOc1ccccc1C)C(=O)OCC | 11.9* | 7.2 | -1.3 | 93.7 | -11.2 | x | -5.4 | -2.1
CCc1ccc(NC(=O)C(=O)NCCN2CCN(S(C)(=O)=O)CC2)cc1 | 11.6* | 12.6 | 1.9 | 88.7 | -0.6 | 0.6 | -3.9 | -0.8
Cc1ccc(N(CC(=O)NC2CCC(C)CC2)S(=O)(=O)c2cccnc2)cc1 (stereo not given) | 7.5 | 4.7 | 5.3 | 117.0 | 12.5* | -0.1 | -7.6 | -4.0
CCCCn1c(N)c(N(CCC(C)C)C(=O)C2CC(=O)N(CCc3ccc(OC)c(OC)c3)C2)c(=O)[nH]c1=O (stereo not given) | 4.1 | 4.9 | -0.5 | 80.8 | -1.7 | 0.3 | x | x
